According to PubChem BioAssay (NCI):
About 83,000 compounds went through this panel and 20% of them were active in at least one assay; those are over-represented in the sample as a whole.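 Cells were grown in 96-well plates and exposed to the test compound at a single concentration for 48 hours; results are reported as percent growth, with values below 10 considered active.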 A number with no mark means an inactive call. Activity calls are given as the source filed them.

Assays:
Assay in all cases: NCI-60 one-dose screen, 48 h (100 = growth as untreated, 0 = no growth, -100 = all killed)
Details in all cases: 10 µM unless noted
SK-MEL-2 melanoma = tested on: SK-MEL-2 melanoma
EKVX NSCLC = tested on: EKVX NSCLC
SN12C renal = tested on: SN12C renal
UO-31 renal = tested on: UO-31 renal
TK-10 renal = tested on: TK-10 renal
ACHN renal = tested on: ACHN renal
CAKI-1 renal = tested on: CAKI-1 renal
A498 renal = tested on: A498 renal
CCRF-CEM leukemia = tested on: CCRF-CEM leukemia
MOLT-4 leukemia = tested on: MOLT-4 leukemia

| SMILES | growth (SK-MEL-2 melanoma) [%] | growth (EKVX NSCLC) | growth (SN12C renal) | growth (UO-31 renal) | growth (TK-10 renal) | growth (ACHN renal) | growth (CAKI-1 renal) | growth (A498 renal) | growth (CCRF-CEM leukemia) | growth (MOLT-4 leukemia) |
| --- | --- | --- | --- | --- | --- | --- | --- | --- | --- | --- |
| COc1cccc(C2C3=C(COC3=O)N(CCO)c3cc4c(cc32)OCCO4)c1 (stereo not given) | 78.1 | 39.7% | 31% | 75% | 66.9% | 24.8% | 41.6% | -21.8% (active) | 11.5% | 11.8% |
| O=C(/C=C/c1ccco1)c1ccc(Nc2ccnc3cc(Cl)ccc23)cc1 | 86.5 | 85.2% | 90.6% | 94.8% | 116% | 96.5% | 96% | 33.6% | 45.1% | 10.8% |
| COc1nc2ccccc2cc1/C=[N+](\[O-])c1ccccc1 | 87.8 | 87% | 59.1% | 43.9% | 79.6% | 86.1% | 79.8% | 90.3% | 13.1% | 29.5% |
| C=C(CNCCO)[C@@H]1CC[C@]2(CO)CC[C@]3(C)[C@H](CC[C@@H]4[C@@]5(C)CCC(NCCO)C(C)(C)[C@@H]5CC[C@]43C)[C@@H]12 (stereo not given in full) | 96.1 | 82.4% | 89.1% | 65.2% | 92.7% | 95.9% | 72.2% | 75.3% | 39.2% | 39.9% |
| COc1ccc(-n2c(=O)n(-c3ccc(-c4nc5ccc(F)cc5s4)cc3)c(=O)c3cccnc32)cc1 | 103 | 91.6% | 100% | 75.6% | 119% | 103% | 85.3% | 98.2% | 102% | 97.7% |
| COc1ccc(C(c2cc(OC)c(OC)c(OC)c2)n2cncn2)cc1O (stereo not given) | 55.9 | 39.8% | 39.3% | 58% | 61.3% | 52.4% | 40.4% | 9.66% (active) | 9.34% (active) | 16.7% |
| Clc1ccc2c(NCCCn3cnc4c(N5CCCC5)nc(Cl)nc43)ccnc2c1 | 89.6 | 96.4% | 94.3% | 77.4% | 102% | 91.8% | 90.8% | 94.4% | 104% | 92.3% |
| COc1ccc(Cn2cc3c(c2)-c2oncc2CC3)cc1 | 68 | 66.3% | 77.8% | 68.2% | 101% | 99.2% | 64% | 57.7% | 35.2% | 58% |
| CC/C(=C(/c1ccc(Cl)cc1)c1ccc(OCCN(CC)CC)cc1)c1ccc(OC)cc1 | 89.5 | 62.2% | 67.5% | 67.5% | 64.9% | 79.4% | 77% | 104% | 24.3% | 19.7% |
| CCCCC/C=C/CCC(=O)N[C@H]1[C@H](Oc2c3cc4cc2Oc2ccc(cc2Cl)[C@@H](O[C@@H]2O[C@H](CO)[C@@H](O)[C@H](O)[C@H]2NC(C)=O)[C@@H]2NC(=O)[C@H](NC(=O)[C@@H]4NC(=O)[C@H]4NC(=O)[C@@H](Cc5ccc(c(Cl)c5)O3)NC(=O)[C@@H](N)c3ccc(O)c(c3)Oc3cc(O)cc4c3)c3ccc(O)c(c3)-c3c(O[C@H]4O[C@H](CO)[C@@H](O)[C@H](O)[C@@H]4O)cc(O)cc3[C@H](C(=O)O)NC2=O)O[C@H](CO)[C@H](O)[C@@H]1O | 112 | 96.4% | 94.7% | 82% | 112% | 103% | 84.1% | 102% | 113% | 101% |
| N#CSCc1cc(Cl)c(CSC#N)cc1Cl | 96.5 | 104% | 41.5% | 41.9% | 94% | 45.3% | 38.3% | 104% | 2.13% (active) | 17.7% |
| CC(Cc1cccc2ccccc12)C(N)=O (stereo not given) | 105 | 104% | 97.2% | 87.3% | 98.7% | 103% | 93.8% | 100% | 97.1% | 99.8% |
| CCOC(=O)c1c2c(n3ccc(NC(=O)CCN4CCCC4)cc13)C(=O)c1ncccc1C2=O | 93.9 | -49.2% (active) | -63.5% (active) | 16.9% | -92.2% (active) | 13.6% | 9.9% (active) | 46.3% | -36.4% (active) | -23% (active) |
| COc1cc(OCc2cccc(-c3ccc4c(c3)OCCO4)c2C)cc(OC)c1C=O | 58.3 | 53.7% | 68.2% | 51% | 43.4% | 48% | 25.9% | -10.4% (active) | 59.1% | 56.4% |
| C=C(C)Cn1c(SCC(=O)c2cccs2)nc2sc3c(c2c1=O)CCCC3 | 92.3 | 77.1% | 64.5% | 58.6% | 87.5% | 44.3% | 53.8% | 72.1% | 40% | 41.9% |
| CCOC(=O)c1c(N)sc2cc(O)ccc12 | 110 | 106% | 101% | 83% | 101% | 98.2% | 97.7% | 104% | 111% | 84.5% |
| COc1ccc(NC(=O)c2ccc(Cl)cc2Cl)cc1 | 106 | 89.1% | 101% | 96.5% | 88.3% | 117% | 95.7% | 72.6% | 106% | 107% |
| COC(=O)[C@H]1Cc2c([nH]c3ccccc23)[C@H](c2ccc3c(c2)OCO3)N1 | 113 | 95.5% | 100% | 80.2% | 96% | 98.4% | 82.3% | 97.5% | 96.4% | 100% |
| O=C(O)c1cc2ccccc2s1 | 127 | 106% | 106% | 94.5% | 123% | 103% | 94.7% | 108% | 100% | 100% |
| C/C(=C(\c1ccc(OCCCN(C)C)cc1)c1ccc(OC(=O)Cc2ccccc2)cc1)c1ccc(Cl)cc1 | 92.7 | 70.4% | 87.3% | 62% | 87.8% | 94.3% | 83.7% | 103% | 66.4% | 48.7% |
| C#CC(F)(F)[C@]1(O)CCC2C3CCC4=CC(=O)CCC4=C3[C@@H](c3ccc(N(C)C)cc3)C[C@@]21C (stereo not given in full) | 91.8 | 90.4% | 104% | 76.3% | 89.7% | 99.4% | 86.4% | 87.9% | 56.7% | 75.4% |
| COc1cc(/C=C2\CN(S(=O)(=O)c3ccc(C)cc3)C/C(=C\c3cc(CN4CCCC4)c(O)c(OC)c3)C2=O)cc(CN2CCCC2)c1O | 14.4 | 0.183% (active) | -56.1% (active) | 4.71% (active) | 24.7% | 1.63% (active) | 23.9% | 40.9% | -5.62% (active) | -8.53% (active) |
| Cc1ccc(C23CCC(=O)N2CCc2cncn23)cc1 (stereo not given) | 107 | 104% | 99% | 96.8% | 91.7% | 105% | 107% | 96.8% | 95.1% | 104% |
| Cc1ccccc1NC(=O)Cn1cc(CN2CCN(c3ccnc4cc(Cl)ccc34)CC2)nn1 | 110 | 97.1% | 94.7% | 71.1% | 102% | 95% | 80.3% | 84.8% | -33.5% (active) | 45.3% |
| Cc1c(Cl)cccc1NC(=O)c1sc2nc3c(cc2c1N)CCCC3 | 22.1 | 52.4% | 41.2% | 45.8% | 62.2% | 47.2% | 33.9% | -1.63% (active) | 20.4% | 21.6% |
| CN(C)c1ccc(/C=C/C2=[N+](C)c3ccccc3C2(C)C)cc1 | 16.4 | 22.6% | -9.66% (active) | 19.4% | 30.4% | 14% | 29.3% | 66.6% | 11.9% | -6.54% (active) |
